# Results taken from PubChem BioAssay AID652145 (The Scripps Research Institute Molecular Screening Center, 2013).
# The list shows a part of the results. Activity calls are given as the source filed them. No rule for the calls is given here.
# Assay: potency against coupled GDH and TPI enzymes – biochemical, fluorescence, IC50, artefact control for M. tuberculosis FBA inhibitor project, dose response (AID 652145)
# Settings: GDH-TPI coupled enzyme assay, artifact counterscreen
row,Structure (SMILES),IC50
1,COc1ccc2oc(=O)c(C(=O)NCc3ccccn3)cc2c1,1.9 µM (active)
2,O=C1C(=O)N(c2ccccc2)C(c2ccccc2)C1c1ccccc1 (centres undefined),> 10 µM (inactive)
3,CCCNC(=O)c1c(N)n(-c2ccc(S(N)(=O)=O)cc2)c2nc3ccccc3nc12,2.08 µM (active)
4,Cn1cccc1-c1nc2ccccc2n1C,5.56 µM (active)
5,CCOc1c2ccc(C(=O)NC3CCCc4ccccc43)cc2nn1CC (centres undefined),1.79 µM (active)
6,O=C(NCc1cccc(Cl)c1)C1=CC=CN2CCS(=O)(=O)N=C12,4.94 µM (active)
7,CC(=O)N1CCN(C(=O)c2cc(-c3ccc(Cl)s3)nc3ccccc23)CC1,2.27 µM (active)
8,N#Cc1c(N2CCCCC2)nc(N)c2c(N)nc(SCC(=O)O)cc12,> 10 µM (inactive)
9,CC(=O)N1C(=O)/C(=C2\SC(=S)N(NC(=O)c3ccc(O)cc3)C2=O)c2ccccc21,> 10 µM (inactive)
